Assay results taken from the supplement of paper PMC12282887.
± gives the standard deviation of the averaged measurements.

Test system: E. coli BW25113 marRABp lux reporter
Test: promoter activity interaction Z-score (Lux/OD deviation from empty-vector control); higher = stronger promoter induction by the compound
Protocol: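 E. coli BW25113 (wild type or ΔmarA/ΔsoxS/Δrob) carrying pTU175 luxCDABE promoter reporters was grown in LB in 384-well plates at 37°C with each of 94 compounds at 4 two-fold concentrations, in biological duplicates. Luminescence and OD600 were read every 30 min for 12 h and integrated as AUC over 8 h (0-8 h WT, 1-9 h mutants). Lux AUC was divided by OD AUC; the interaction score is the residual of a Huber robust fit of each promoter against the empty-vector control, then Z-transformed per promoter.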

Row | SMILES | promoter activity interaction Z-score (1.9 µg/ml, genetic background: wild type) | promoter activity interaction Z-score (1.9 µg/ml, genetic background: ΔmarA) | promoter activity interaction Z-score (1.9 µg/ml, genetic background: Δrob) | promoter activity interaction Z-score (1.9 µg/ml, genetic background: ΔsoxS) | promoter activity interaction Z-score (3.7 µg/ml, genetic background: wild type) | promoter activity interaction Z-score (3.7 µg/ml, genetic background: ΔmarA) | promoter activity interaction Z-score (3.7 µg/ml, genetic background: Δrob) | promoter activity interaction Z-score (3.7 µg/ml, genetic background: ΔsoxS) | promoter activity interaction Z-score (7.4 µg/ml, genetic background: wild type) | promoter activity interaction Z-score (7.4 µg/ml, genetic background: ΔmarA) | promoter activity interaction Z-score (7.4 µg/ml, genetic background: Δrob) | promoter activity interaction Z-score (7.4 µg/ml, genetic background: ΔsoxS) | promoter activity interaction Z-score (23.5 µg/ml, genetic background: wild type) | promoter activity interaction Z-score (23.5 µg/ml, genetic background: ΔmarA) | promoter activity interaction Z-score (23.5 µg/ml, genetic background: Δrob) | promoter activity interaction Z-score (23.5 µg/ml, genetic background: ΔsoxS) | promoter activity interaction Z-score (47.1 µg/ml, genetic background: wild type) | promoter activity interaction Z-score (47.1 µg/ml, genetic background: ΔmarA) | promoter activity interaction Z-score (47.1 µg/ml, genetic background: Δrob) | promoter activity interaction Z-score (47.1 µg/ml, genetic background: ΔsoxS) | promoter activity interaction Z-score (94.1 µg/ml, genetic background: wild type) | promoter activity interaction Z-score (94.1 µg/ml, genetic background: ΔmarA) | promoter activity interaction Z-score (94.1 µg/ml, genetic background: Δrob) | promoter activity interaction Z-score (94.1 µg/ml, genetic background: ΔsoxS) | promoter activity interaction Z-score (188.3 µg/ml, genetic background: wild type) | promoter activity interaction Z-score (188.3 µg/ml, genetic background: ΔmarA) | promoter activity interaction Z-score (188.3 µg/ml, genetic background: Δrob) | promoter activity interaction Z-score (188.3 µg/ml, genetic background: ΔsoxS)
1 | CCCCCCCCCCCCC[N+](C)(C)Cc1ccccc1 [Benzalkonium] | -0.577 ± 0.068 | 0.106 ± 0.047 | -0.463 ± 0.11 | -0.158 ± 0.0077 | -0.168 ± 0.0038 | -0.194 ± 0.23 | -0.586 ± 0.14 | -0.214 ± 0.035 | -0.235 ± 0.61 | -0.581 ± 0.057 | -0.529 ± 0.065 | -0.255 ± 0.23 |  |  |  |  |  |  |  |  |  |  |  |  |  |  |  | 
2 | C[C@H](CCC(=O)O)[C@H]1CC[C@H]2[C@@H]3CC[C@@H]4C[C@H](O)CC[C@]4(C)[C@H]3CC[C@]12C [Lithocholic acid] |  |  |  |  |  |  |  |  |  |  |  |  | 0.0125 ± 0.049 | 0.215 ± 0.24 | 0.171 ± 0.16 | -0.00159 ± 0.033 | 0.0767 ± 0.14 | 0.199 ± 0.2 | 0.159 ± 0.08 | 0.29 ± 0.41 | -0.14 ± 0.0041 | -0.0736 ± 0.21 | 0.0252 ± 0.008 | -0.23 ± 0.21 | -0.189 ± 0.024 | 0.0134 ± 0.26 | 0.123 ± 0.086 | 0.0918 ± 0.55
